The panel holds about 79,000 compounds, 15% with a hit somewhere; the sample as a whole holds those more often. Values without a mark were called inactive. Activity calls are given as the source filed them. No stated cut-off is given here; in the data, active means growth inhibition above about 70%; inactive means the rest.
Legend:
[1] = NCI Yeast Anticancer Drug Screen. Data for the rad50 strain (AID 155);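 further: 0% = growth of vehicle-only cultures of the same strain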; conditions: S. cerevisiae rad50 strain growth inhibition, hits give high values
How it was run: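 Inhibition values express reduced yeast growth in compound-treated cultures relative to vehicle-treated controls.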

[2] = NCI Yeast Anticancer Drug Screen. Data for the mec2-1 strain (AID 157); conditions: S. cerevisiae mec2-1 strain, hits give high values
How it was run: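 Compounds were applied to mec2-1 yeast cells. Their growth was then compared with that of vehicle-treated cultures to give growth inhibition.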

[3] = NCI Yeast Anticancer Drug Screen. Data for the sgs1 mgt1 strain (AID 161);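 further: 0% = growth of cultures given vehicle only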; conditions: S. cerevisiae sgs1 mgt1 strain, hits give high values
How it was run: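 This yeast growth screen uses a strain with defined DNA-repair lesions; compound-treated growth is compared with vehicle-treated growth.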

[4] = NCI Yeast Anticancer Drug Screen. Data for the cln2 rad14 strain (AID 165);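 further: 0% = growth equal to vehicle treated cultures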; conditions: S. cerevisiae cln2 rad14 strain, hits give high values
How it was run: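 Strain: cln2 rad14 yeast, altered in cell cycle control and DNA damage repair. Read-out: growth inhibition vs vehicle.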

[5] = NCI Yeast Anticancer Drug Screen. Data for the bub3 strain (AID 167); conditions: S. cerevisiae bub3 mutant strain, hits give high values
How it was run: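 Steps: expose the mutant yeast strain to compound; grow alongside vehicle-treated cultures; measure growth; express inhibition against the vehicle cultures.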

[6] = NCI Yeast Anticancer Drug Screen. Data for the mlh1 rad18 strain (AID 175); conditions: S. cerevisiae mlh1 rad18 strain growth inhibition, hits give high values
How it was run: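 A repair-deficient yeast strain is exposed to test compound, and growth is scored relative to vehicle-treated controls.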

[7] = at 5.0 µM (retest, dose inferred, filed as 0.5)
[8] = at 50.0 µM (retest, dose inferred, filed as 5.0)

| SMILES | growth inhibition [1, 7] | growth inhibition [1, 8] | growth inhibition ([1]; at 50.0 µM) | growth inhibition [2, 7] | growth inhibition [2, 8] | growth inhibition ([2]; at 50.0 µM) | growth inhibition [3, 7] | growth inhibition [3, 8] | growth inhibition ([3]; at 50.0 µM) | growth inhibition [4, 7] | growth inhibition [4, 8] | growth inhibition ([4]; at 50.0 µM) | growth inhibition [5, 7] | growth inhibition [5, 8] | growth inhibition ([5]; at 50.0 µM) | growth inhibition [6, 7] | growth inhibition [6, 8] | growth inhibition ([6]; at 50.0 µM) |
| --- | --- | --- | --- | --- | --- | --- | --- | --- | --- | --- | --- | --- | --- | --- | --- | --- | --- | --- |
| COc1ccc(Cc2ccc(N)cc2)cc1 | -149% | 78% (active) | 92.2% (active) | -52% | 68% | 86.7% (active) | -68% | 85% (active) | 89.5% (active) | -61% | 91% (active) | 87.8% (active) | -66% | 76% (active) | 91.1% (active) | -132% | 86% (active) | 96.8% (active) |
| CC#CS(=O)(=O)c1ccccc1 | 1% | 40% | 74.7% (active) | -1% | 52% | 85.5% (active) | 10% | 81% (active) | 80.7% (active) | 3% | 23% | 13.9% | 0% | 19% | 6.35% | 36% | 87% (active) | 66.6% |
| Cc1cc(Cl)c2c(c1)C(=N/O)/C(=C\c1ccco1)O2 | 100% (active) | 99% (active) | 88% (active) | 100% (active) | 99% (active) | 90.3% (active) | 96% (active) | 99% (active) | 83.5% (active) | 77% (active) | 99% (active) | 88% (active) | 100% (active) | 99% (active) | 89% (active) | 99% (active) | 99% (active) | 85.2% (active) |
| COc1ccccc1/C=C1\S/C(=N/Nc2nc(C)c(C(C)=O)s2)NC1=O | 20% | 29% | -14.6% | 15% | 32% | -3.1% | 20% | 39% | -0.75% | 20% | 34% | 5.4% | 17% | 43% | -18% | 15% | 36% | -7.7% |
| O=C(Cl)c1cc(-c2ccc(Cl)cc2)nc2c(Cl)cccc12 | 6% | 98% (active) | 72.5% (active) | 11% | 99% (active) | 61.2% | 5% | 99% (active) | 84.8% (active) | 3% | 99% (active) | 42.4% | 4% | 99% (active) | 74.2% (active) | 9% | 99% (active) | 87.2% (active) |
| Cn1cnc([N+](=O)[O-])c1Sc1nc2cccnc2s1 | 45% | 80% (active) | 79.5% (active) | 34% | 77% (active) | 77.1% (active) | 40% | 59% | 67.8% | 29% | 44% | 52% | 38% | 68% | 71.8% (active) | 54% | 90% (active) | 75.6% (active) |
| CCCCCCCCCCCC(=O)OCC1OC(n2cc(F)c(=O)[nH]c2=O)C(N)C(O)C1O (configuration not stated) | 34% | 34% | 90.2% (active) | 31% | 31% | 91% (active) | 10% | 10% | 89.1% (active) | 22% | 22% | 91.2% (active) | -11% | -11% | 90.3% (active) | 24% | 24% | 88.5% (active) |
| CC1OC(OC2C(OC3CCC4(C)C(CCC5(C)C4CC=C4C6CC(C)(C)CCC6(CO)C(O)CC45C)C3(C)C)OC(C(=O)O)C(OC3OC(COC4OC(CO)C(O)C(O)C4O)C(O)C(O)C3O)C2O)C(O)C(O)C1O (configuration not stated) | -21% | 99% (active) | 92.7% (active) | -22% | 100% (active) | 94.2% (active) | -14% | 98% (active) | 94.4% (active) | 15% | 99% (active) | 92.5% (active) | -9% | 99% (active) | 93.4% (active) | 9% | 99% (active) | 93.5% (active) |
| Cc1ccc(SSCCCCCS(=O)O)cc1 | 1% | 24% | 49.5% | 4% | 60% | 23.1% | 3% | 54% | 42.9% | -5% | 34% | 58% | 10% | 88% (active) | 84.4% (active) | 6% | 49% | 77.5% (active) |

Source: PubChem BioAssay (NCI)
